Rows were chosen to be rich in hits. Some 12% of all compounds tested hit in one or more screens of this group.
Sm TGR inh – inhibitors of Schistosoma mansoni thioredoxin glutathione reductase; 360,000 compounds, 3% hits; Q962Y6; purified TGR, DTNB reduction, TNB absorbance 405 nm; Potency, µM (doses to about 114 µM), usual class: inhibitors; AID 485364; active means well fitted inhibition curve with a large enough effect; inconclusive means small, poorly fitted or top-dose-only effect; inactive means no such curve, though single readings can be large or run the other way; further: nearly all actives have a fitted effect of over 60% in size
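First, TGR (20 nM dispensed) and NADPH were mixed with compound. Second, a 15 min room-temperature incubation followed. Third, further NADPH and then DTNB were added to start the reaction. Finally, TNB absorbance was monitored kinetically.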
Shiga inhibitor – Shiga toxin inhibition; Vero cells, Shiga toxin protein synthesis inhibition reporter; inhibition, % at 38.7 µM; 290,000 compounds, 9.2% hits; in the data active means inhibition mostly above about 28%, no sharp cut-off; inactive means mostly below about 43%
Cycloheximide cs – counter-screen for Shiga toxin inhibitors: cycloheximide protein synthesis inhibition | 300,000 compounds, 12% hits | max response, % | AID 2314 | cell reporter, cycloheximide protein synthesis inhibition counterscreen; in the data active means max response mostly above about 13%, no sharp cut-off; inactive means mostly below about 14%; further: read at 38.3 µM for the half of the compounds with a filed dose
FMDV inh – blocks foot and mouth disease virus; FMDV antiviral cell-based qHTS; 410,000 compounds, 1.2% hits; Potency, µM (titrated, usually from 57.9 µM), most hits filed as inhibitors; calls by dose curve; tested in HEK293T cells; further: read-out not given here; nearly all actives have a fitted effect of over 45% in size
Large screens that a line does not name were inactive; ! = not confirmed by another sample.

O=C(O)c1ccc(Nc2cnc3ccccc3n2)cc1	Cycloheximide cs 38
O=C(c1cc2ccccc2c(=O)o1)N1CCCc2ccccc21	Cycloheximide cs 17
CC(C)(C)NC(=O)CN(Cc1ccc2c(c1)OCO2)C(=O)CCC(=O)Nc1nccs1	Cycloheximide cs 15
O=C(CCN1C(=O)C2CC=C(Cl)CC2C1=O)NCc1ccco1 (stereo not given)	Sm TGR inh inconclusive
Cc1ccc(-n2cc(-c3ccccc3)c3c(NC4CCCC4)ncnc32)cc1	none (no result: Shiga inhibitor, Cycloheximide cs)
O=C(O)c1ccc2c(c1)C(=O)/C(=C\c1ccco1)C2=O	Sm TGR inh 7.1µM
N=C(N)SCc1ncccc1O	Sm TGR inh 11.2µM
Cc1ccc(O)c(NC(=S)NC(=O)/C=C/c2ccco2)c1	Shiga inhibitor 67.1, Cycloheximide cs 47.0 (no result: Sm TGR inh)
O=C(Nc1ccc(Cl)cc1)N1CCc2ccccc2C1	none
O=C(CC(Nc1ccccc1)C(=O)O)c1ccccc1 (stereo not given)	Sm TGR inh 2.2µM, Shiga inhibitor 139, Cycloheximide cs 37
Cc1nc(SCC(=O)NC(=O)NCc2ccccc2)nc(C)c1C	none
CCCCc1ccc(NC(=O)NCc2ccccn2)cc1	Cycloheximide cs 15
CCC1CN(CC(=O)NC(c2ccccn2)C(F)(F)F)Cc2cc(OC)ccc2O1 (stereo not given)	none (no result: Sm TGR inh, Shiga inhibitor, Cycloheximide cs)
CCOC(=O)c1cc2c(=O)n3ccccc3nc2n(Cc2ccco2)c1=NC(=O)c1cccc(F)c1	Sm TGR inh inconclusive (no result: Shiga inhibitor, Cycloheximide cs)
O=C(Nc1ccc2c(c1)OCCO2)c1cccc(S(=O)(=O)N2CCOCC2)c1	Shiga inhibitor 68
COC(Cn1c2c(c3cc(C)ccc31)CCCC2NCc1ccccc1)OC (stereo not given)	Sm TGR inh 4µM
O=S1(=O)CCN(Cc2ccccn2)CC1	none
FC(F)(F)c1cccc(N2CCN(C(=S)NC3CCCC3)CC2)c1	FMDV inh 20µM
CC(C)NC(=O)c1c(O)c2cccc3c2n(c1=O)CCC3	none (no result: Shiga inhibitor)
CCOC(=O)c1nc(C)sc1-c1ccnn1S(=O)(=O)c1ccc(Cl)cc1Cl	Cycloheximide cs 29, FMDV inh inconclusive
CC1CC(C)CN(C(=O)CNC(=O)c2ccc3ccccc3c2)C1 (stereo not given)	Cycloheximide cs 18
CCCc1cc(C(=O)Nc2ccc(C#N)cc2)no1	Cycloheximide cs 15
O=C(O)CCC(=O)CCC(=O)c1ccccc1	Sm TGR inh 44.7µM
N#Cc1cccn1-c1nccc(-c2cccs2)n1	Shiga inhibitor 77, Cycloheximide cs 29
CCN(CC)c1ccc(NC2=C(Cl)C(=O)c3ccccc3C2=O)cc1	Sm TGR inh 2.24µM, Shiga inhibitor 128.3, Cycloheximide cs 59.7, FMDV inh inconclusive
COC(=O)COc1ccc(Oc2nc(NC(C)(C)C)nc(N(C)C)n2)nn1	none (no result: Shiga inhibitor, Cycloheximide cs)
CC1CCN(C(=S)NC(=O)c2ccc(F)cc2)CC1	none (no result: Sm TGR inh, Shiga inhibitor, Cycloheximide cs)
O=C(Nc1cccnc1)c1cc(-c2ccco2)on1	Sm TGR inh inconclusive
Cc1ccc(-c2nnc(N3CCN(C(=O)COc4cccc(C)c4)CC3)c3ccccc23)cc1	FMDV inh 25µM
COc1ccc2cc(CNc3ccc(C)cc3)c(=O)n(CC(=O)Nc3cccc(C(F)(F)F)c3)c2c1	none (no result: Shiga inhibitor, Cycloheximide cs)
CCOc1ccc(NC(=O)c2nn(C)c3c2CS(=O)(=O)c2ccccc2-3)cc1	none (no result: Shiga inhibitor, Cycloheximide cs)
COc1ccc(C(CNC(=O)c2cccc([N+](=O)[O-])c2)N2CCOCC2)cc1 (stereo not given)	none (no result: Shiga inhibitor, Cycloheximide cs)
Cc1cc(OC(C)C(=O)N(Cc2ccco2)Cc2ccccc2F)cc(C)c1Cl (stereo not given)	none (no result: Shiga inhibitor, Cycloheximide cs)
CCN(CC(=O)Nc1c(F)cccc1F)C(=O)c1ccc(N2CCCC2)c([N+](=O)[O-])c1	none (no result: Shiga inhibitor, Cycloheximide cs)
COc1ccc(OC)c(NC(=O)Nc2cnccn2)c1	Cycloheximide cs 16
CCC1Oc2ccccc2N(CC(=O)NCc2ccccc2)C1=O (stereo not given)	none (no result: Shiga inhibitor, Cycloheximide cs)
COc1ccc(NC(=O)CCn2cnnn2)cc1	none (no result: Shiga inhibitor, Cycloheximide cs)
COc1ccc(NC(=O)CCCSc2nc(-c3ccco3)cc(C(F)(F)F)n2)cc1	none (no result: Shiga inhibitor, Cycloheximide cs)
Cc1cc(F)ccc1S(=O)(=O)N1CCCOC1CNC(=O)C(=O)NCCc1c[nH]c2ccccc12 (stereo not given)	FMDV inh 32µM
Cc1nc2ccccc2c(=O)n1-c1ccc([N+](=O)[O-])cc1	Sm TGR inh inconclusive, Shiga inhibitor 63.9, Cycloheximide cs 41.6
Fc1ccc(COc2ccc(C(=S)N3CCCC3)cc2)cc1	Shiga inhibitor 59, Cycloheximide cs 53
CCn1cnc2cc(NCc3ccccc3Cl)ccc21	Shiga inhibitor 67, Cycloheximide cs 36
COc1cccc(C(=O)Nc2ccc(S(=O)(=O)NCc3ccco3)cc2)c1	none
COC(=O)c1ccc(N/C=C/C(=O)c2ccccc2)cc1	Shiga inhibitor 48, Cycloheximide cs 43
O=C(OCC(=O)N1CCN(C(=O)c2ccco2)CC1)c1ccccc1O	Shiga inhibitor 32
O=C(Cn1c(=O)n(-c2ccc(Cl)cc2)c(=O)c2sc3ccccc3c21)NC1CCCCC1	none (no result: Shiga inhibitor, Cycloheximide cs)
O=C(Nc1ccc2c(c1)OCO2)C1Cc2ccccc2CN1S(=O)(=O)c1cccs1 (stereo not given)	Cycloheximide cs 18
Cc1c(OCC(F)(F)F)ccnc1CS(=O)c1nc2ccccc2[nH]1 (stereo not given)	Shiga inhibitor 116!, Cycloheximide cs 27
CCc1ccc(NC(=O)Cn2ccn(-c3ccc(OC)cc3)c(=O)c2=O)cc1	none (no result: Shiga inhibitor, Cycloheximide cs)
Clc1ccc(-c2nnc(CNC3CC3)o2)cc1	Cycloheximide cs 21.5
Cc1ccc(C(=O)NC(=S)NCC2CCCO2)cc1 (stereo not given)	Cycloheximide cs 65
CCc1ccccc1N1CSC2=C(C#N)C(c3cc(OC)c(OC)cc3OC)CC(=O)N2C1 (stereo not given)	Sm TGR inh 6.31µM
O=C1c2ccccc2NC(c2cccc(Cl)c2)N1N=C1CCCCCC1 (stereo not given)	Cycloheximide cs 37
COc1cccc(OC)c1C(=O)Nc1cccnc1	FMDV inh inconclusive
COC(=O)c1ccccc1NC(=O)c1ccc2nc(Cc3ccccc3)oc2c1	none (no result: Shiga inhibitor, Cycloheximide cs)
CC(C)c1ccc(NC(=O)CSc2nc(=O)n(Cc3cccnc3)c3c2CCC3)cc1	FMDV inh inconclusive (no result: Shiga inhibitor, Cycloheximide cs)
Cc1ccc2c(=O)cc(C(=O)N(Cc3ccc(N(C)C)cc3)C3CCS(=O)(=O)C3)oc2c1 (stereo not given)	none (no result: Shiga inhibitor, Cycloheximide cs)
CCOC(=O)c1c(C)nc2ccccn12	none
Cc1ccc(/C=N/NC(=O)CNC(=O)c2cccs2)o1	none
Cn1nc(-c2ccc(C(=O)Nc3ccc(OC(F)(F)F)cc3)cc2)c2ccccc2c1=O	FMDV inh 14.1µM (no result: Shiga inhibitor, Cycloheximide cs)
COc1ccccc1N1CCN(C(=O)c2oc3ccccc3c2N)CC1	none (no result: Shiga inhibitor, Cycloheximide cs)
O=c1sc2ccccc2n1COc1ccccc1	none
Cc1cc(C)cc(OCC(=O)NCC(c2ccc(Cl)cc2)N2CCCCC2)c1 (stereo not given)	FMDV inh inconclusive (no result: Shiga inhibitor, Cycloheximide cs)
O=C(/C=C/c1ccccc1)c1ccccc1	Sm TGR inh inconclusive, Shiga inhibitor 125, Cycloheximide cs 45, FMDV inh inconclusive
CCN(CC)C(=O)C1=C(C)Nc2nc3ccccc3n2C1c1ccc(Br)cc1 (stereo not given)	none (no result: Shiga inhibitor, Cycloheximide cs)
